In the library only some 8.3% were active in any assay of this set; here they are far more common.
Giardia killer – Giardia lamblia killing. Giardia lamblia trophozoite viability. activity change, % at 7.66 µM, hits read low. 340,000 tested, 0.15% active. AID 540267; in the data active = activity change below about -80%; inconclusive = between about -30% and that limit;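 also: parasites exposed to compound for two days anaerobically before the ATP read; % is scaled to controls: 0 for no effect and ±100 for the full control effect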
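Media and compound were dispensed first, then trophozoites at 100 cells/well; plates sat 48 hrs at 37 deg C without oxygen before ATP luminescence reagent was added and read after 15-30 min at room temperature.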
BCR signal inh – inhibitors of chronic active B-cell receptor signaling; ABC-DLBCL IkBa-CBG/CBR reporter, luminescence ratio, 4 h; Potency, µM (highest dose often 46.1 µM), inactives show top-dose activity change, negative = inhibition, most hits filed as inhibitors; 340,000 tested, 0.05% active; active = well fitted inhibition curve with a large enough effect in the signal ratio, with a control signal flat, not every such curve was filed as active; inconclusive = small, poorly fitted or top-dose-only effect, or effect the other way, or a change in a side signal; the % refers to the signal ratio;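 also: potency is read from the fitted curve at half-maximal effect; plate controls were basal doxycycline-induced cells for no effect and cells given 10 µM MG132 for full effect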
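Concentration-response series (up to 46 uM) were applied to TMD8 dual-reporter cells for 4 h at 37C with doxycycline. Green/red ratio, after filter-overlap correction, defined %Activity; red signal alone was normalised to basal cells and zero luminescence.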
RORg inh – blocks mouse ROR gamma transcriptional activity. Drosophila S2 Gal4-RORgamma UAS-luciferase reporter, 20 h. AID 2551. 310,000 tested, 5.4% active. Potency, µM (titrated, usually from 53.6 µM), without a hit: top-dose activity change, negative = inhibition, usual class: inhibitors; also: potency is read from the fitted curve at half-maximal effect; % is scaled to controls: 0 for no effect and ±100 for the full control effect; nearly all actives have a fitted effect of over 60% in size
Target sequence (P51450 whole entry, looked up, the tested form may be a part): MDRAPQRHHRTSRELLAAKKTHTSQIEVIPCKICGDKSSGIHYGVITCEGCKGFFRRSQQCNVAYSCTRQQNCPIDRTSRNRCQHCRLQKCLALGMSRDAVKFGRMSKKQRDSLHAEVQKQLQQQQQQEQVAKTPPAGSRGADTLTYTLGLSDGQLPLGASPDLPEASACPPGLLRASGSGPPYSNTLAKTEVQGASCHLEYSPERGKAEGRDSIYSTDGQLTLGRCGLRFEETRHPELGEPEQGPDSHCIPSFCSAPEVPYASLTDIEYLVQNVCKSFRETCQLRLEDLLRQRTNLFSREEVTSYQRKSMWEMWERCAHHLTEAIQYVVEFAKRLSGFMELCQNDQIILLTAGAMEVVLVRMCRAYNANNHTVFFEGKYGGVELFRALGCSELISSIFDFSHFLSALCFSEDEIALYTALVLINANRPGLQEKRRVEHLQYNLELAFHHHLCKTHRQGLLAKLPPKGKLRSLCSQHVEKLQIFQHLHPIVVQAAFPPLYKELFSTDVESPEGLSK
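A Gal4/UAS one-hybrid system in insect cells: metallothionein-promoter Gal4–ROR gamma fusion plus Photinus luciferase reporter. Copper sulfate 700 uM final, 20 hr ambient incubation, luminescent detection after 10 min with reagent.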
Gal4-VP16 FLuc – Gal4-VP16 reporter inhibition counter-screen. Drosophila S2 Gal4-VP16 UAS-luciferase, luminescence, 20 h. Potency, µM (highest dose often 53.6 µM), without a hit: at the top dose activity, negative = inhibition, actives largely listed as inhibitors. 310,000 tested, 3.5% active;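 also: Gal4-VP16 expression switched on by copper sulfate through the metallothionein promoter; potency is read from the fitted curve at half-maximal effect; % is scaled to controls: 0 for no effect and ±100 for the full control effect; nearly all actives have a fitted effect of over 50% in size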
MCF10A rerep – inducers of DNA re-replication in MCF 10A breast cells; MCF 10A DNA re-replication, Hoechst nuclear intensity, 48 h; Potency, µM (series often up to 46.1 µM), without a hit: top-dose activity, positive = re-replication, hits mostly activators; 350,000 tested, 2.9% active; also: potency is read from the fitted curve at half-maximal effect; % of control where 0% means no effect; nearly all actives have a fitted effect of over 50% in size
SW480 rerep – inducers of DNA re-replication in SW480 colon cancer cells; 340,000 tested, 1.8% active; AID 624297; SW480 DNA re-replication, Hoechst DNA content imaging, 48 h; Potency, µM (highest dose often 46.1 µM), inactives show at the highest dose re-replication activation, actives largely listed as activators; also: potency is read from the fitted curve at half-maximal effect; % of control where 0% means no effect; nearly all actives have a fitted effect of over 55% in size
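Image-based read-out: total Hoechst fluorescence of nuclei (405 nm excitation, 500-530 nm emission), with hits raising the fraction of high-intensity nuclei. SW480 colon cells incubated 48 hr with compounds at 37 C.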
Numbers without * were called inactive; ? = inconclusive; . = no result shown; [ ] = dose if it differs, or a comment. Unless noted, calls follow the shape of the dose curve; as a rule, active = well fitted curve in the direction sought with a large enough effect; inconclusive = small, poorly fitted or top-dose-only effect, or another doubt; inactive = no such curve, though single readings can be large; an effect the other way counts as inactive or inconclusive.

SMILES | Giardia killer | BCR signal inh | RORg inh | Gal4-VP16 FLuc | MCF10A rerep | SW480 rerep
O=C1CCCC(O)=C1Sc1cc(Cl)c(Cl)cc1Cl | -1 | . | . | . | 1% | -16%
COc1cc(/C=N/n2c(-c3ccc4c(c3)NC(=O)CO4)csc2=Nc2cccc(C)c2)ccc1O | 5 | ? | ? | ? | 23µM* | ?
Cc1ccc2[nH]c(C(=O)N/N=C/c3ccccc3C(=O)O)c(-c3ccccc3)c2c1 | -14 | ? | 15% | -3% | ? | ?
CC(=O)Nc1ccc(SC[C@H](C)CN2CC[C@H](C(C)(C)C)CCC2=O)cc1 | 11 | -13% | . | . | -6% | -2%
CCC(=O)NC(=S)Nc1cccc(NC(=O)c2ccc(Cl)cc2Cl)c1 | -3 | ? | 2.8µM* | 6.3µM* | 19% | 1%
O=C(COC(=O)/C=C/c1ccccc1[N+](=O)[O-])NCc1ccco1 | 0 | -5% | . | . | -2% | 9%
CC(C)c1ccc(CN2CCN(C(=O)CCl)CC2)cc1 | 6 | ? | 5% | -2% | 6.5µM* | ?
CCSC(=Nc1ccccc1)N1CCOCC1 | 0 | . | . | . | -35% | -6%
COC1=CC(=O)c2ccccc2C1=O | -16 | ? | . | . | 18µM* | ?
Cc1ccc(CNC(=O)c2ccc(CSCc3c(F)cccc3Cl)o2)cc1 | . | 1% | . | . | . | .
CN1c2ccsc2/C(=N/NC(=O)c2c(F)cccc2F)CS1(=O)=O | 3 | 0% | 3.2µM* | 5µM* | -2% | -1%
COc1ccc(/C=C2\N=C(c3ccccc3Cl)NC2=O)cc1 | -7 | -3% | 8% | 2% | 13µM* | 10µM*
Cc1[nH]n(C(N)=S)c(=O)c1N=Nc1ccccc1C(F)(F)F | ? | ? | 0.32µM* | 2.5µM* | 6% | -19%
COc1ccc(-c2noc(CSc3nc(N)c(-c4ccccc4)c(=O)[nH]3)n2)cc1 | -8 | 16µM* | 85% | -28% | -4% | 0%
CC(C)(C)OC(=O)N/N=C\c1ccc([N+](=O)[O-])s1 | 1 | ? | -19% | ? | -26% | ?
Cc1cnc(NC(=O)COc2ccccc2Cl)s1 | ? | 9% | 7.1µM* | 7.9µM* | 0% | -2%
CCN(CC)C(=O)c1sc2c(c1C)c(=O)n(-c1ccc(C)c(C)c1)c(=O)n2Cc1cccc(Cl)c1 | . | 4% | . | . | . | .
O=C(NC(=S)NNC(=O)c1cccs1)c1ccccc1 | -20 | ? | 5.6µM* | 16µM* | 11% | -1%
O=C(NCCC1=CCCCC1)c1ccc(Br)o1 | 2 | ? | 0% | 14% | 0% | -9%
CCOc1ncccc1C(=O)NCC1COc2ccccc2O1 (configuration not stated) | 6 | ? | 33% | -16% | 4% | 0%
CC(=O)N1CCN(c2ccc(NC(=S)NC(=O)c3ccc(C)c([N+](=O)[O-])c3)cc2)CC1 | -11 | -4% | ? | 7.9µM* | -4% | -29%
O=S(=O)(c1ccc(F)cc1)N1CCN(S(=O)(=O)c2cccs2)CC1 | 14 | 4% | 2% | -4% | 6% | -10%
O=C(Nc1nnc(-c2ccc3c(c2)CCCC3)o1)C1CCCCC1 | -9 | -4% | ? | -2% | 1% | 0%
C=CCn1ccc(=NC=C(C#N)C#N)c2ccccc21 | 5 | ? | 3% | -9% | 0% | 1%
COc1ccc(CCNC(=O)CSc2ccsc2[N+](=O)[O-])cc1OC | -89* | 0% | 5% | 4% | 2% | -8%
CCOC(=O)c1sc2nc(-c3ccccc3)ccc2c1N | -17 | ? | 2.5µM* | ? | ? | ?
CC[C@]12c3[nH]c4cc(-c5ccco5)ccc4c3CCN1C(=O)[C@@H](CC(=O)NCCCn1ccnc1)C[C@@H]2C(=O)N1CCN(C(=O)C2CC2)CC1 | 14 | ? | . | . | -10% | -7%[9.22 µM]

Screens (PubChem BioAssay)
